Here are results for 40 sequences from the supplement of paper PMC6555819.

The subject of this assay is RARa:RXR (NR concentration 270 nM, RXRa partner concentration 90 nM). As to the kind of experiment: PBM binding z-score (relative to random genomic background probes); higher = stronger binding; sequences stand for … in GC…GCGATTGACAGCGTAGAATGAAGG
Put shortly: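 Antibodies against each partner of ligand-free nuclear receptor dimers (one per run) detected binding on custom Agilent 4×180K protein-binding microarrays after 1 h incubation. The double-stranded probes had 34-nt variable regions carrying direct-repeat seeds, single-nucleotide variants, half-site ablations and random human genomic background sequences. Binding z-scores, from regression-normalized fluorescence, use the random background probes as reference.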
With TCAGACACGTGAAGGTAACTCAGGTACGCAGTCG, the PBM binding z-score turned out to be 0.632.
CCTACTGGGCCATTCAAAGGTCATTGATCATATG yielded a PBM binding z-score of 5.19.
To CGTCAAAGTTCAAGGTAACGTATCAGAAAGCAGC belongs 3.48.
With CCGTGTAGGTTATGGGGCATTCAGGCAACGGTGA the figure was 0.761; with CGTCCAAGGTCAATGCTAGGTCCGTGAAAGCATT, 4.21.
To TCTTGTAGATCAAGCAGGTTACGAAAGCCTGAGT belongs 0.951; to ATCTCTAGGTAAAGTTCAGTGCAAGATCGATAGA, 1.49.
Sequence AGTCAAAGTTCATCTAGGTGACGTAAGATATGCT came in with a PBM binding z-score of 3.75.
With CGTCCAAGATCAGAGAGGTCAGTGAATGCCGAGT the figure was 3.09.
With CAGCCTAGGTCAGAGCCAGTATAGGAGGAACGTT the figure was 0.723; with GCTAGCTGGTCAGTAAAAGGTCACACACCGGTCG, 6.16.
To TCTGCTAGCTCAACGATGGTCAGCTAATCTGCTA belongs -0.407; to AGAATGAGGTTATACGTAGATTAGGGAAGAAAGT, 1.72.
Sequence TCTTGTAGATCAATTGAGGTTAAGAAAGTGCGCT yielded a PBM binding z-score of 1.68.
To GGAACGAGGGCAACTTGATAGCAGAGTTTGATGG belongs 0.629.
To TCGAGTAAGTTAGGGGCATTCAGAATGGCGTCGA belongs 0.66.
To CCTACTGGGCCAAAGGTCATTGCTTCCAATGCTC belongs 5.98; to TTACCAAGGTGAAGATCGTTGATCCCTCTGTAGA, 0.533; to CCAGGCAGGTGAAAGGTAACTCAGTCTGGTACGC, 1.53.
Sequence CCTCGGAGGACAGAAGGTCAGAGGTGTCCGCTTT yielded a PBM binding z-score of 2.11.
Take GCGACTGGGGCAAAGCAGGTTACCATTAGGTTGG: the PBM binding z-score is 0.139.
With TCTCGGAGAACACGAAAGGTCAGAGCTCGACATC the figure was 3.89; with CCTTACGGGTCAAGAGGTTATAGCACGACGAGCG, 5.26.
TAGCCTAGGTCGTGGGCCAGTATACCACGCGAAC returned a PBM binding z-score of 0.14.
With TCATATAGGTAAATGCTAGGTGAAGGTCCGATCT the figure was 0.786; with CCGAGTAGGTTATGGGGCATTCTGGCAACGGTGA, 0.523; with TCATATAGGTTAACAGGTGAAAGTCCGTAAGTTA, 1.93.
In turn, CCTCGGAGGACAGAAGGTCAGAGATGTCCGCTTT gave a PBM binding z-score of 1.93.
To GCTTGTAGATCAATGTTAAGAAAGACTAAGCTAA belongs -0.432.
To GGAACGAAGGCAAGTTGATAGCAGAGTTTGATGG belongs -0.931; to CCTAGTTGGCCAGGAGGTCACACACCGGATATGA, 4.66.
To GATACAGGATCAAGGCCAGAGTACGCGTATTGAT belongs -0.382.
The sequence ATATGTAGGTTATCGAGTCATTCAGTTTGCGCAT displayed a PBM binding z-score of 0.687.
With ACTATCAGTTGACTTAGGGCAACCGATACGACGC the figure was 0.465; with CATACAAGGTCAGCTAGGCCAGAGTAGGGACGGC, 3.43; with CGTCGAAGTTCAACTAAGGTAACGTAAAGCACGC, 3.02.
To ATATGTAGGTTATATCCGGGTCATTCAGGCTATG belongs 3.9.
With TCTGGTTGGTCACGGAGGTCACACACGACGGGTA the figure was 4.93.
TCGAGTAGGTTAGTCGGGGCATGCAGCCAACATA registered a PBM binding z-score of 0.207.
With CCTAACGGGTCACGAGGTTATAGCACGACGAGCG the figure was 5.55.
